Source: PubChem BioAssay (NCATS)
Results filed as inconclusive are left out. Entries that show only a call come without a potency. Unmarked numbers belong to inactive results. Active and inactive are the calls of the source. Calls follow the shape of the dose curve; as a rule, active = well fitted cell-killing curve with a large enough effect; inconclusive = small, poorly fitted or top-dose-only effect, or effect the other way; inactive = flat fitted curve, though single readings scatter.

Key:
Assay in all cases: Primary qHTS to identify gynecologic anti-cancer compounds using libraries of approved drugs and bioactive compounds (AID 1345084); also: nearly all actives have a fitted effect of over 55% in size
Settings in all cases: Gynecologic cancer cell panel viability, ATPlite luminescence, 48 h; series mostly up to 57.5 µM
[1] = tested on: SKOV3
Method in brief: (§1)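 Cell viability after 48 h drug treatment, ATPlite luminescence readout; five doses.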

[2] = tested on: Tov-21-G
Method in brief: as §1

[3] = tested on: Tov112D
Method in brief: as §1
Potency is read from the fitted curve at half-maximal effect.

Row | Compound | Potency [1] | Potency [2] | Potency [3] | activity change, negative = cytotoxicity [1] | activity change, negative = cytotoxicity [2] | activity change, negative = cytotoxicity [3]
1 | O=c1[nH]c2ccccc2n1CCN1CCN(c2cccc(C(F)(F)F)c2)CC1 | inactive | inactive | inactive | – | – | –
2 | CC#C[C@@H](CC(=O)O)c1ccc(OCc2cccc(-c3ccc(C(F)(F)F)cc3)c2)cc1 | inactive | inactive | inactive | – | – | –
3 | CC(C)c1c(O)ccc2c1CC[C@H]1C(C)(C)CCC[C@]21C | inactive | inactive | inactive | – | – | –
4 | COc1ccc(NC(=O)c2ccc(C(=N)N(C)C)cc2)c(C(=O)Nc2ccc(Cl)cn2)c1 | inactive | inactive | inactive | – | – | –
5 | CCN(CC)CCCS(=O)(=O)N[C@H](CCc1ccccc1)c1nc(Cc2ccc(Br)cc2)no1 | inactive | inactive | inactive | – | – | –
6 | C1=Cc2ccccc2C(=C2CCN(CCCCc3nn[nH]n3)CC2)c2ccccc21 | inactive | inactive | inactive | – | – | –
7 | CC(=O)O[C@@H]1C2=C(O)C(=O)[C@](C)(OC(C)=O)C(=O)C2=CO[C@@]12O[C@@H](C)CC[C@H]2OC(C)=O | inactive | inactive | inactive | – | – | –
8 | CCCCOc1ccc(S(=O)(=O)n2c(C)nc3ccccc32)cc1 | inactive | inactive | inactive | – | – | –
9 | CS(=O)(=O)Nc1ccc2oc3c(OC(F)F)ccc(C(=O)Nc4c(Cl)cncc4Cl)c3c2c1 | inactive | inactive | inactive | – | – | –
10 | Cn1ncc(Cl)c1-c1cc(C(=O)N[C@H](CN)Cc2ccc(F)c(F)c2)sc1Cl | 14100 nM (active) | 891 nM (active) | inactive | – | – | –
11 | O=C(Nc1ccccc1C(=O)NC1CCCCNC1=O)c1cc2ccccc2s1 (centres undefined) | inactive | inactive | inactive | – | – | –
12 | CC(=O)OC1CC2(C)C(CCC(C)C23Cc2c(O)cc(CO)c(C=O)c2O3)C(C)(C)C1O (centres undefined) | inactive | inactive | inactive | – | – | –
13 | CN(C)CC#CCCC(=O)C(O)(c1ccccc1)C1CCC1 (centres undefined) | inactive | inactive | inactive | – | – | –
14 | O=C(NCCCCN1CCN(c2cccc(Cl)c2Cl)CC1)c1cc2ccccc2s1 | inactive | inactive | inactive | – | – | –
15 | CCCc1cc(C)n(C)c(=O)c1CN(C)C(=O)c1cc(-c2ccc(N3CCN(C(C)C)CC3)nc2)cc2c1cnn2C(C)C | inactive | inactive | inactive | – | – | –
16 | O=C(C1CCCCC1)N(CCN1CCN(c2ccccc2O)CC1)c1ccccn1 | inactive | inactive | inactive | – | – | –
17 | COc1ccc([C@H](Cc2ccncc2)c2ccccc2)cc1OC1CCCC1 | inactive | inactive | inactive | – | – | –
18 | CCN1CCC[C@@H]1CNC(=O)c1ccc2c(c1)NC(=O)c1cccc(C)c1S2 | inactive | inactive | inactive | – | – | –
19 | CC1(C)CCCC2(C)C1C(OC(=O)/C=C/C=C/C=O)C=C1COC(=O)C12O (centres undefined) | inactive | inactive | inactive | – | – | –
20 | Cc1cc(OCCCS(C)(=O)=O)cc(C)c1-c1cccc(COc2ccc3c(c2)OCC3CC(=O)O)c1 (centres undefined) | inactive | inactive | inactive | – | – | –
21 | Cn1cc(-c2ccc(F)c(C(F)(F)F)c2)nc1C1CCN(c2ncnc3[nH]ncc23)CC1 | inactive | inactive | inactive | – | – | –

Row | Compound | Potency [1] | Potency [2] | Potency [3] | activity change, negative = cytotoxicity [1] | activity change, negative = cytotoxicity [2] | activity change, negative = cytotoxicity [3]
22 | CCC(C)C(=O)O[C@H]1[C@@H](OC(=O)c2ccoc2)C[C@](C)(O)[C@]23OC(C)(C)[C@H](C[C@H](OC(=O)c4ccoc4)[C@]12COC(C)=O)[C@H]3OC(C)=O (some centres undefined) | inactive | inactive | inactive | – | – | –
23 | O=C(Nc1ccc(Cl)cc1)c1ccccc1NCc1ccncc1 | inactive | inactive | inactive | – | – | –
24 | Cc1ccc(-c2ncc[nH]2)cc1NC(=O)c1ccc(OCc2ccccn2)cc1 | inactive | inactive | inactive | – | – | –
25 | C[C@]12CC[C@@H]3c4ccc(O)c(O)c4CC[C@H]3[C@@H]1CCC2=O | inactive | inactive | inactive | – | – | –
26 | C=CC(C)(C)C12CC3C(=O)N4C(CC5(C(C)(C)C=C)c6ccccc6NC45)C(=O)N3C1Nc1ccccc12 (centres undefined) | inactive | inactive | inactive | – | – | –
27 | COc1ccc(NC(=O)c2ccc(-c3ccc(-c4nnc(C)o4)cc3C)cc2)cc1N1CCN(C)CC1 | inactive | inactive | inactive | – | – | –
28 | CCOC(=O)c1cnn(-c2ccccc2)c1NC(=O)c1cc2nc(-c3ccco3)cc(C(F)(F)Cl)n2n1 | inactive | inactive | inactive | – | – | –
29 | NC(=O)C1=CC2C3C=CC2C(OC3=O)O1 (centres undefined) | inactive | inactive | inactive | – | – | –
30 | C=C1CCC2[C@](C)(CCC[C@@]2(C)C=O)[C@H]1CC/C(C)=C/CO (some centres undefined) | inactive | inactive | inactive | – | – | –
31 | O=C1COc2nccc(-c3ccccc3F)c2CN1Cc1cc(C(F)(F)F)cc(C(F)(F)F)c1 | inactive | inactive | inactive | – | – | –
32 | O=C(NC1(c2ccccc2)CC1)c1c(CN2CCC(N3CCCCC3)CC2)c(-c2cccc(C(F)(F)F)c2)nc2cc(Br)ccc12 | inactive | inactive | inactive | – | – | –
33 | C/C=C(\C)C(=O)OC1C=C(C)CC(OC(=O)c2ccc(O)cc2)C2C1(C)CCC2(O)C(C)C (centres undefined) | inactive | inactive | inactive | – | – | –
34 | CC(=O)OC1C(=O)C2C3OCC4=C3[C@@](C)(CC[C@@H]4O)CC[C@]2(C)[C@H]1C(C)C (some centres undefined) | inactive | inactive | inactive | – | – | –
35 | Nc1nc2c(c(N3CC[C@@H](N)C3)n1)CCCc1ccccc1-2 | 28200 nM (active) | inactive | inactive | – | – | –
36 | O=C(NC1CCC1)c1ccc(C#Cc2cccc(F)c2)nc1 | inactive | inactive | inactive | – | – | –
37 | C[C@@H]1O[C@@H](O[C@H]2CC[C@@]3(C)C(CC[C@]4(C)C3CC=C3[C@@H]5CC(C)(C)CC[C@]5(C(=O)O[C@@H]5O[C@H](CO)[C@@H](O)[C@H](O)[C@H]5O)CC[C@]34C)[C@]2(C)CO)[C@H](O)[C@H](O[C@@H]2O[C@H](CO)[C@@H](O)[C@H](O)[C@H]2O)[C@H]1O (some centres undefined) | – | – | – | 8.14% [at 11.6 µM] | -24% [at 11.6 µM] | 1.58% [at 11.6 µM]
38 | CC1(NC(=O)c2ccc(C#Cc3cccc(F)c3)cn2)COC1 | inactive | inactive | inactive | – | – | –
39 | Cn1ccc(NC(=O)c2cc(Oc3ccc(C(=O)N4CCC4)c(F)c3)c3c(c2)OC(C)(C)C3)n1 | inactive | inactive | inactive | – | – | –
40 | O=C(NC[C@H]1CN(c2ccc(N3CCOCC3=O)cc2)C(=O)O1)c1ccc(Cl)s1 | inactive | inactive | inactive | – | – | –
41 | Cc1cc(F)c(C(=O)Nc2cccc(-c3nncn3C(C)C)n2)cc1-n1cnc(C2CC2)c1 | inactive | inactive | inactive | – | – | –
42 | COC1CC(O[C@H]2CC[C@]3(C)C4CC[C@]5(C)C(C6=CC(=O)OC6)=CCC56OC46CC[C@@H]3C2)OC(C)C1O[C@@H]1O[C@H](CO[C@@H]2O[C@H](CO)[C@@H](O)[C@H](O)[C@H]2O)[C@@H](O)[C@H](O)[C@H]1O (some centres undefined) | 3160 nM (active) | 2240 nM (active) | 2000 nM (active) | – | – | –

Row | Compound | Potency [1] | Potency [2] | Potency [3] | activity change, negative = cytotoxicity [1] | activity change, negative = cytotoxicity [2] | activity change, negative = cytotoxicity [3]
43 | COc1c(C)cc(NC(=O)c2nn(Cc3ccc(F)cc3)c3c2CN(C(=O)c2ccc[nH]2)C[C@]3(C)C(N)=O)cc1C | – | – | – | -24.2% [at 11.6 µM] | 11.9% [at 11.6 µM] | 9.54% [at 11.6 µM]
44 | O=c1[nH]c2ccc(C#CCN3CCC(Cc4ccccc4)CC3)cc2[nH]1 | inactive | inactive | inactive | – | – | –
45 | Clc1ccc(Nc2nc3ccccc3c3nc(C4CCCCC4)[nH]c23)cc1Cl | inactive | inactive | inactive | – | – | –
46 | CCC(C(C)O)n1ncn(-c2ccc(N3CCN(c4ccc(OCC5COC(Cn6cncn6)(c6ccc(F)cc6F)C5)cc4)CC3)cc2)c1=O (centres undefined) | inactive | inactive | inactive | – | – | –
47 | C/C=C(/C)C(=O)O[C@@H]1C[C@@H](OC(=O)CC(C)C)C2(C)C3C(=O)C=C(C)C2C3C1(C)C (some centres undefined) | inactive | inactive | inactive | – | – | –
48 | C=C(C(=O)OC[C@H]1O[C@@H](OC(=O)/C=C/c2ccccc2)[C@H](O)[C@@H](O)[C@@H]1O)C(O)CO (some centres undefined) | inactive | inactive | inactive | – | – | –
49 | N[C@@H]1c2cccnc2[C@H](OC(=O)N2CCC(n3c(=O)[nH]c4ncccc43)CC2)CC[C@H]1c1cccc(F)c1F | inactive | inactive | inactive | – | – | –
50 | C=C(C(=O)O)[C@@H]1CC=C(CCC(C)=O)[C@@H](C)CC1 | inactive | inactive | inactive | – | – | –
51 | COC(=O)c1ccc(N2CCN(C)CC2)c(NC(=O)c2cccc(OC)c2)c1 | inactive | inactive | inactive | – | – | –
52 | CN(C)N(C)C(=O)[C@@]1(Cc2ccccc2)CCCN(C(=O)[C@@H](Cc2c[nH]c3ccccc23)NC(=O)C(C)(C)N)C1 | inactive | inactive | inactive | – | – | –
53 | C=C1C(=O)OC2C3=C(C)C(=O)CC3C(C)CC(O)C12 (centres undefined) | inactive | inactive | inactive | – | – | –
54 | O=c1cc(NCCCN[C@@H]2CCOc3c(Br)cc(Br)cc32)[nH]c2ccsc12 | inactive | inactive | inactive | – | – | –
55 | CC(=O)OC1C(OC(=O)c2ccccc2)C2C(C)(C)CCC(OC(C)=O)C2(C)C23CCC(C)(C2)C(=O)CC13 (centres undefined) | inactive | inactive | inactive | – | – | –
56 | COc1ccc2[nH]c(=O)c3c(c2c1)OC(C)(C)C=C3 | inactive | inactive | inactive | – | – | –
57 | O=S(=O)(c1ccccc1)N(CC(F)(F)F)c1ccc(C(O)(C(F)(F)F)C(F)(F)F)cc1 | inactive | inactive | inactive | – | – | –
58 | O=C1Cc2c([nH]c3ccc(Br)cc23)-c2ncccc2N1 | inactive | inactive | inactive | – | – | –
59 | CC1=CC2/C=C(\C)CCC3OC(C)(C)OC3CCC(=O)C23C(=O)NC(CC(C)C)C3C1C (centres undefined) | inactive | inactive | inactive | – | – | –
60 | CCCC(=O)C1(c2ccccc2)CCN(C(=O)[C@@H](Cc2ccc(OC)cc2)NC(=O)[C@@H](N)Cc2cncn2C)CC1 | inactive | inactive | inactive | – | – | –
61 | CCOC(=O)c1ccc(OCCC2CCN(c3ccc(C)nn3)CC2)cc1 | inactive | inactive | inactive | – | – | –
62 | CC(=O)NC[C@H]1CN(c2ccc(N3CCSCC3)c(F)c2)C(=O)O1 | inactive | inactive | inactive | – | – | –
63 | CCC[C@H](N[C@H]1CCc2cc(F)cc(F)c2C1)C(=O)Nc1cn(C(C)(C)CNCC(C)(C)C)cn1 | inactive | inactive | inactive | – | – | –
